This is part of a sample that, as a whole, favours compounds with a hit. Of some 83,000 tested, about 20% had one in any assay.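 Note: values are percent growth. 100 is the growth of untreated cells, values between 100 and 0 indicate rising inhibition; between -100 and 0 indicates cell death.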 Values without a mark were called inactive. Calls of active or inactive are those of the source. Rule for the calls: active = growth percent below 10; inactive = the rest.
Columns and labels:
Test in all cases: NCI-60 one-dose screen, 48 h (100 = growth as untreated, 0 = no growth, -100 = all killed)
Settings in all cases: 10 µM unless noted
NCI-H226 lung = tested on: NCI-H226 lung
NCI-H322M lung = tested on: NCI-H322M lung
HOP-62 NSCLC = tested on: HOP-62 NSCLC
NCI-H460 lung = tested on: NCI-H460 lung
HOP-92 NSCLC = tested on: HOP-92 NSCLC
NCI-H522 lung = tested on: NCI-H522 lung
A549/ATCC NSCLC = tested on: A549/ATCC NSCLC
786-0 renal = tested on: 786-0 renal
COLO 205 colon = tested on: COLO 205 colon
DU-145 prostate = tested on: DU-145 prostate
K-562 leukemia = tested on: K-562 leukemia
MALME-3M melanoma = tested on: MALME-3M melanoma
MDA-MB-231 breast = tested on: MDA-MB-231 breast
RXF 393 renal = tested on: RXF 393 renal
SF-268 CNS = tested on: SF-268 CNS
SF-295 CNS = tested on: SF-295 CNS
SF-539 CNS = tested on: SF-539 CNS
UACC-257 melanoma = tested on: UACC-257 melanoma
M14 melanoma = tested on: M14 melanoma
HCT-15 colon = tested on: HCT-15 colon

Compound | growth (NCI-H226 lung) | growth (NCI-H322M lung) | growth (HOP-62 NSCLC) | growth (NCI-H460 lung) | growth (HOP-92 NSCLC) | growth (NCI-H522 lung) | growth (A549/ATCC NSCLC) | growth (786-0 renal) | growth (COLO 205 colon) | growth (DU-145 prostate) | growth (K-562 leukemia) | growth (MALME-3M melanoma) | growth (MDA-MB-231 breast) | growth (RXF 393 renal) | growth (SF-268 CNS) | growth (SF-295 CNS) | growth (SF-539 CNS) | growth (UACC-257 melanoma) | growth (M14 melanoma) | growth (HCT-15 colon)
COc1ccc(NC2=CC(=O)C(C)=C(C)C2=O)cc1 | 97.2% | 103% | 99.7% | 99.6% | 172% | 82.5% | 97.3% | 90.5% | 107% | 105% | 66.6% | 89.9% | 83.8% | 102% | 101% | 105% | 105% | 45.4% | 95.6% | 89%
OC1CCN(CCCOc2c3ccc(Cl)cc3nc3c2oc2ccccc23)CC1 | -6.33% (active) | -16.3% (active) | 12.5% | -9.21% (active) | -4% (active) | -48.9% (active) | 9.13% (active) | -30.7% (active) | -69% (active) | -0.646% (active) | -7.34% (active) | -81.2% (active) | -14.7% (active) | -74.3% (active) | 4.41% (active) | -23.2% (active) | -76.1% (active) | -69.2% (active) | -84.2% (active) | -31.7% (active)
Clc1ccc2c(NCCCn3ccnc3)c3oc4ccc(Cl)cc4c3nc2c1 | 57.8% | 71% | 66.6% | 11.1% | 57.4% | 82.9% | 89.2% | 41.6% | 96.5% | 92% | 66.2% | 96.5% | 58.8% | 55.4% | 91.1% | 86.4% | 84% | 97.9% | 105% | 51.9%
COc1ccc(NC2=C(Cl)C(=O)C(C)=C(C)C2=O)cc1OC | 92.6% | 101% | 99.6% | 96% | 130% | 84.7% | 87.2% | 107% | 110% | 104% | 60% | 99.7% | 44.9% | 108% | 93.5% | 101% | 94.7% | 95.1% | 95.7% | 96.1%
O=C1C2=C(C(=O)c3c(O)cccc31)C(c1ccco1)c1sc(=O)[nH]c1S2 (stereo not given) | -20.7% (active) | -97.7% (active) | -72.2% (active) | -4% (active) | 69.5% | -5.29% (active) | -47.7% (active) | 62.3% | -89.4% (active) | -93.9% (active) | 22% | -92.3% (active) | 8.88% (active) | 32.5% | 50.7% | -15.6% (active) | -24% (active) | -28.2% (active) | -97.6% (active) | 10.8%
CCCC(=O)NC(c1cccc(N(C)C)c1)c1cc(C)c2cccnc2c1O (stereo not given) | 65.4% | 44.9% | 44% | 25.7% | 64.2% | 75.3% | 79.3% | 56.6% | 88% | 66.2% | 35.3% | 79.8% | 48.2% | 82.1% | 55.1% | 42.3% | 53.9% | 90.6% | 49.3% | 24.9%
Clc1ccc(-c2cn3cc(Cc4ccc(Cl)c(Cl)c4)sc3n2)cc1 | 85.7% | 70.5% | 70.4% | 22.5% | 81.8% | 76% | 61.3% | 84% | 42.7% | 69.6% | 34.7% | 86.3% | 72.7% | 104% | 86.2% | 35.8% | 83.8% | 52.3% | 20.2% | 60.7%
COC(=O)c1ccc(NC(=S)N2CCc3ccc([N+](=O)[O-])cc3C2)cc1O | 100% | 101% | 91.3% | 114% | 99.7% | 99% | 106% | 109% | 105% | 112% | 110% | 95.4% | 94.5% | 110% | 103% | 102% | 103% | 109% | 102% | 99.7%
CCCSc1nc(Nc2ccc(/C(C)=N\NC(N)=S)cc2)c(C#N)c(-c2ccc(OC)cc2)n1 | 27% | 80.8% | 31.6% | 42.8% | -20.9% (active) | 89% | 60.6% | 5.18% (active) | 113% | 52.2% | 85.1% | 49.2% | 7.95% (active) | 10.8% | 64.5% | 42.2% | 18.7% | 93.7% | 79.5% | 75.7%
Clc1ccc2c(NCCCN3CCOCC3)c3oc4ccc(Cl)cc4c3nc2c1 | 38.4% | 48.5% | 67.2% | 13% | 43.6% | 44.9% | 53.9% | -22.4% (active) | 44.5% | 57.2% | 2.23% (active) | 89.3% | 50.3% | 22.2% | 68.5% | 35% | 41.7% | 102% | 97.5% | 4.4% (active)
Cc1cccc2sc(/N=C(\N)C(Cl)(Cl)Cl)nc12 | 100% | 103% | 81.5% | 100% | 101% | 95.7% | 92.2% | 93.9% | 110% | 92.2% | 100% | 102% | 96.2% | 120% | 94.5% | 94.4% | 99.4% | 104% | 101% | 102%
CN1CCN(Cc2ccc(NC(=O)c3cncc(C#Cc4cnc5[nH]ncc5c4)c3)cc2C(F)(F)F)CC1 | 20.4% | 45.8% | 50.8% | 11.1% | -12.2% (active) | 50.9% | 34.3% | 45.7% | 21.1% | 32.8% | 3.87% (active) | -27.9% (active) | -23.8% (active) | -2.95% (active) | 37.7% | 35.4% | 13% | 40.5% | 8.74% (active) | 19.4%
COC(=O)C1CCCN(S(=O)(=O)/N=C2\NC(=O)NC2=C(Cl)Cl)C1 (stereo not given) | 105% | 103% | 118% | 108% | 110% | 87.7% | 106% | 102% | 112% | 112% | 10.9% | 104% | 102% | 121% | 106% | 104% | 105% | 106% | 99.3% | 80.7%
CC(C)(O)c1cncc(-c2ccc3ncnc(N4CCc5cc(F)c(Cl)cc54)c3c2)c1 | 23.7% | -0.361% (active) | 30.2% | 17.2% | -6.69% (active) | 18.5% | 15.8% | 11.7% | 30.1% | 14.4% | 33.6% | 16.1% | 30.3% | -17% (active) | 26.1% | 7.56% (active) | 4.86% (active) | 42.8% | 32.2% | 14.1%
CC(O)C(NC(=O)C1CCCN1C(=O)CNC(=O)C1CC(=O)NCC(=O)NC(Cc2c[nH]c3ccccc23)C(=O)NC(Cc2ccc(O)cc2)C(=O)NCC(=O)NC(CO)C(=O)NC(CCC(N)=O)C(=O)NC(Cc2c[nH]c3ccccc23)C(=O)N1)C(=O)NCC(=O)NC(CCC(N)=O)C(=O)NC(CCCNC(=N)N)C(=O)NC(CC(=O)O)C(=O)O (stereo not given) | 107% | 95.2% | 105% | 105% | 94% | 94.9% | 105% | 108% | 109% | 104% | 94.9% | 95.5% | 98.6% | 116% | 103% | 102% | 96% | 102% | 91.1% | 99.5%

— PubChem BioAssay (NCI)
